From PubChem BioAssay
Most compounds without a hit are left out; they make up all but 3.9% or so of the library.
BoNT-A LC inh2: BoNT/A light chain protease inhibitors, primary screen, biochemical, flow cytometry, MLPCN library; AID 588499, 2011; inhibition, % at 10 µM; 0.17% of 360,000 active; multiplex microsphere protease substrate cleavage; Botulinum neurotoxin type A light chain protease (Clostridium botulinum A str. ATCC 3502)
BoNT-F LC inh: BoNT/F light chain protease inhibitors, primary screen, biochemical, flow cytometry, MLPCN library; Botulinum neurotoxin type F light chain protease (Clostridium botulinum); 0.22% of 360,000 active; inhibition, % at 10 µM; AID 588497, 2011; Multiplex microsphere protease cleavage assay; in the data active means inhibition above about 35%, passing the limit was not always enough; inconclusive means no clear call, values can overlap the other calls
DUSP3 inh: VHR1 phosphatase inhibitors, primary screen, biochemical, absorbance, uHTS | Dual specificity protein phosphatase 3 (Homo sapiens), P51452 | recombinant VHR phosphatase, pNPP absorbance | inhibition, % at 13.3 µM | 0.52% of 290,000 active | AID 1654, 2009; in the data active means inhibition above about 50%
Target sequence (P51452 whole entry, looked up): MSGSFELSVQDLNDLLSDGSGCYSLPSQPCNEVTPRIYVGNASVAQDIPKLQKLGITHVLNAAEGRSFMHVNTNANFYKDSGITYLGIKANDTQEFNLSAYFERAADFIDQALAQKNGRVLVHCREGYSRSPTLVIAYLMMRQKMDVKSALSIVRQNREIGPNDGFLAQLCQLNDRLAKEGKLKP
Bead autofluor: counter-screen for toxin protease inhibitors: compound fluorescence; compound autofluorescence counterscreen, microsphere flow cytometry; stronger effect = higher value; fluorescence intensity (no concentration beside the values); 3.1% of 360,000 active; AID 624483; in the data active means fluorescence intensity above about 16000; inconclusive means no clear call, values can overlap the other calls
Anthrax LF inh2: Bacillus anthracis LF protease inhibitors, primary screen, biochemical, multiplex microsphere, MLPCN library; inhibition, % at 10 µM; AID 588501, 2011; multiplex microsphere protease cleavage assay; 0.12% of 360,000 active; Lethal factor (Bacillus anthracis), P15917
SARS 3CLpro inh: SARS-CoV 3CLpro protease inhibitors, primary screen, biochemical, quenched FRET; AID 1706, 2009; recombinant SARS-CoV 3CLpro, quenched FRET peptide cleavage; inhibition, % at 6 µM; 0.14% of 290,000 active; in the data active means inhibition above about 12%
A number is an active result; n = inactive; u = inconclusive; x = no result given. Unless noted, no stated cut-off is given here; in the data, active means inhibition above about 30%; inconclusive means no clear call, values can overlap the other calls; inactive means below that.

SMILES	BoNT-A LC inh2	BoNT-F LC inh	DUSP3 inh	Bead autofluor	Anthrax LF inh2	SARS 3CLpro inh
CCCCCCCCN1C(=O)[C@H](CC(=O)NCc2cccc(C(F)(F)F)c2)C[C@@]2(C(=O)OCC)CCCC=C12	n	n	x	n	n	x
CCOc1ccc(C(=O)CCC(=O)O)cc1	n	n	n	n	n	n
CCOC(=O)N1CCN(S(=O)(=O)c2ccc(OC)c(OC)c2)CC1	n	n	n	25529	n	n
Cc1ccc2c(c1)N(CC(=O)NCCc1c[nH]c3ccccc13)C(=O)CO2	n	n	n	23441	n	n
Cc1ccc(S(=O)(=O)NCC(=O)NCCc2c[nH]c3ccccc23)cc1C	n	n	n	n	n	n
CC1CCCCN1C(=O)CSc1nnc(-c2cccnc2)n1C1CCCCC1 (stereo not drawn)	n	n	n	n	n	n
Cc1cccc(NC(=O)Cn2c(=O)n3nc(CCn4nc(C)cc4C)nc3c3ccccc32)c1	n	n	n	21276	n	n
Cc1cccc(OC(C)C(=O)N/N=C\c2ccncc2)c1 (stereo not drawn)	n	n	n	n	n	n
COc1ccc(N2C(=O)c3ccccc3NC23C(=O)N(C)c2ccccc23)cc1 (stereo not drawn)	n	n	n	17048	n	n
O=c1[nH]c(SCC2CCCCO2)nc2ccccc12 (stereo not drawn)	u	n	n	21391	n	n
C[C@H](CO)N1C[C@H](C)[C@H](CN(C)S(=O)(=O)c2ccc3ccccc3c2)OCc2cnnn2CCCC1=O	n	n	x	n	n	x
Cn1c(=O)c2c(nc(Br)n2CCSc2nnnn2-c2ccccc2)n(C)c1=O	n	n	n	20475	n	n
O=C(c1ccc(Cl)cc1)c1oc2ccccc2c1CS(=O)c1ccc(Cl)cc1 (stereo not drawn)	u	n	n	22309	n	n
CC1CCN(c2nc3nonc3nc2N2CCC(C)CC2)CC1	u	n	n	21212	n	n
COc1ccccc1NC(=O)CN1C(=O)C(C)Oc2ccccc21 (stereo not drawn)	n	n	n	22685	n	n
Cc1ccc(N2CC(C(N)=O)CC2=O)cc1C (stereo not drawn)	n	n	n	n	n	n
Cc1c(Cc2ccccc2)sc(NC(=O)c2ccco2)c1C(N)=O	n	n	n	n	n	n
Cc1ccc(OCC(O)Cn2c(=N)n(Cc3ccccc3)c3ccccc32)cc1 (stereo not drawn)	n	n	n	22794	n	n
O=C(C1CC(=O)N(c2ccccc2)C1)N1CCN(c2ccccc2)CC1 (stereo not drawn)	n	n	n	n	n	n
COc1ccc([N+](=O)[O-])cc1NC(=O)Cn1ccsc1=N	n	n	50.8	n	n	n
C/C(=N\NC(=O)c1ccc(Cl)c(Cl)c1)c1ccccn1	n	37.4	n	n	n	n
O=C(COC(=O)C1CC2C=CC1C2)Nc1ccc2c(c1)OC(F)(F)O2 (stereo not drawn)	n	n	n	16493	n	n
O=C(Nc1cccc(Cl)c1)OC1CCCCc2cccnc21 (stereo not drawn)	n	n	n	n	n	n
O=C1c2ccccc2NC2(CCCCC2)N1c1ccc(O)cc1	n	155.7	n	n	53.9	n
Cc1ccc(N2CC(NC(=O)C3CC3)CC2=O)cc1 (stereo not drawn)	n	n	x	u	n	x
SMILES	BoNT-A LC inh2	BoNT-F LC inh	DUSP3 inh	Bead autofluor	Anthrax LF inh2	SARS 3CLpro inh
CCc1nnc(NC(=O)c2ccc3c(c2)C(=O)N(CC(C)C)C3=O)s1	x	x	n	x	x	n
CCOC(=O)C(Sc1nnc2c3ccccc3n(CC)c2n1)C(=O)OCC	n	n	n	16233	n	n
O=C(Nc1ccccc1)Nc1ccc(C(=O)N2CCCC2)cc1	n	n	n	n	n	n
COc1cccc(Cn2c(=S)[nH]c3ccc(N4CCOCC4)cc3c2=O)c1	n	n	n	20640	n	n
CC(Oc1ccccc1)c1ccnc2nc(/N=C/N(C)C)nn12 (stereo not drawn)	u	n	n	21790	n	n
Cc1cc(OC(=O)Nc2ccccc2)ccc1Cl	n	n	x	n	n	x
CCOc1ccc(CC2NCCc3cc(OCC)c(OCC)cc32)cc1OCC (stereo not drawn)	n	n	n	n	n	n
COC(=O)c1[nH]c2cc(C)ccc2c1NC(=O)CN1CCOCC1	n	n	n	n	n	n
COc1ccc(CC(=O)NCC2CCCN(Cc3cccc(SC)c3)C2)cc1 (stereo not drawn)	n	u	n	n	n	n
CCCCNC(=S)NNC(=O)c1csc(C)c1	n	n	n	22322	n	n
CCN(CC)c1ccc(/C=N/N2CCN(Cc3cccc4ccccc34)CC2)c(O)c1	n	n	n	23476	n	n
CCOC(=O)c1c(NC(=O)COC(=O)C2CCC2)sc(C(=O)N(C)C)c1C	n	n	x	n	n	x
CCCOc1ccc(CN(C(=O)c2cccc(OC)c2)C2CCS(=O)(=O)C2)cc1 (stereo not drawn)	n	n	n	n	n	n
O=C(c1ccco1)N1CCN(C(=O)c2ccco2)CC1	n	n	x	n	n	x
Cc1cc(OCc2nc(-c3ccncc3)no2)cc(C)c1Cl	n	n	n	n	n	n
Cc1ccc2c(c1)N(C(C)C(=O)NCCc1ccccc1)C(=O)CO2 (stereo not drawn)	u	n	n	20536	n	n
O=C(NCc1cccnc1)c1cc(C2CCCCN2C(=O)c2ccc3ccccc3c2)on1 (stereo not drawn)	n	n	x	n	n	x
CCCN1CCC(=O)N([C@H](COc2ccccc2)c2ccccc2)CC1	n	n	55	n	n	n
O=C(O)C1CC(=O)N(c2ccc(OCc3ccccc3)cc2)C1 (stereo not drawn)	n	n	n	21268	n	n
CCn1c(=S)sc2c(=O)n(CC(=O)Nc3ccc(Cl)cc3)c(C)nc21	n	n	n	n	n	n
CNc1nc(Oc2cccc(F)c2)c2sccc2n1	n	n	x	n	n	x
COc1ccc(-c2nc(CS(=O)(=O)CC(=O)NCCc3cc(OC)ccc3OC)c(C)o2)cc1	n	n	n	17109	n	n
O=C(O)C1=C[C@@H](c2coc3ccccc3c2=O)C[C@@H](OCCCCO)O1	n	n	n	n	n	n
CC1(C(=O)NC(=S)N(CCC#N)c2ccccc2)CC1(Cl)Cl (stereo not drawn)	n	n	n	21445	n	n
Oc1ccc(C=Nc2cccc3ccccc23)c(O)c1	n	n	n	n	n	n
O=C(Cn1c(=O)c2c(ncn2Cc2ccccc2)n(Cc2ccccc2)c1=O)NC1CC1	n	n	n	19673	n	n
CC1=C(C(=O)N(C)C)CC(CC(=O)NCCCCc2ccccc2)C(=O)N1Cc1ccc(C(C)(C)C)cc1 (stereo not drawn)	n	n	x	n	n	x
O=C1/C(=C\c2ccccn2)SC(=S)N1c1ccc(S(=O)(=O)Nc2nccs2)cc1	n	u	n	n	30	n
